Test [1] can be described thus: NCI Yeast Anticancer Drug Screen. Data for the rad50 strain (AID 155).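 Note: 0% = growth of vehicle-only cultures of the same strain.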 To be noted: S. cerevisiae rad50 strain growth inhibition, hits give high values. In short, it runs like this: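 Compounds were tested on a yeast strain with an engineered DNA damage repair alteration; the reported value is growth inhibition normalised to vehicle treatment.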
Test [2] in a line: NCI Yeast Anticancer Drug Screen. Data for the mec2-1 strain (AID 157). The following applies: S. cerevisiae mec2-1 strain, hits give high values. In short, it runs like this:
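Each compound was tested on mec2-1 yeast, a strain altered in DNA damage repair or cell cycle control. Growth inhibition is reported relative to vehicle.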

The nature of test [3]: NCI Yeast Anticancer Drug Screen. Data for the sgs1 mgt1 strain (AID 161).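 Note: 0% = growth of cultures given vehicle only.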 The following applies: S. cerevisiae sgs1 mgt1 strain, hits give high values. In short, it runs like this: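 Genetically altered yeast, compound exposure, growth inhibition relative to vehicle.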
A short description of test [4]: NCI Yeast Anticancer Drug Screen. Data for the cln2 rad14 strain (AID 165).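 Note: 0% = growth equal to vehicle treated cultures.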 To be noted: S. cerevisiae cln2 rad14 strain, hits give high values. In short, it runs like this: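 Test compounds were added to cln2 rad14 yeast cultures; inhibition of growth was then determined by comparison with vehicle treatment.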
A short description of test [5]: NCI Yeast Anticancer Drug Screen. Data for the bub3 strain (AID 167). The following applies: S. cerevisiae bub3 mutant strain, hits give high values. In short, it runs like this:
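Growth of a checkpoint-deficient yeast mutant is measured after compound exposure. Values represent inhibition relative to vehicle.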

Test [6] can be described thus: NCI Yeast Anticancer Drug Screen. Data for the mlh1 rad18 strain (AID 175). To be noted: S. cerevisiae mlh1 rad18 strain growth inhibition, hits give high values. In short, it runs like this: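 Inhibition values reflect reduced growth of mutant yeast versus vehicle-treated controls following compound exposure; the mutations affect DNA damage repair.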
The mark [7] stands for this setting: at 5.0 µM (retest, dose inferred, filed as 0.5).
Where [8] appears, read: at 50.0 µM (retest, dose inferred, filed as 5.0).

About 79,000 compounds went through this panel and 15% of them were active in at least one assay; those are over-represented in the sample as a whole. A number with no mark means an inactive call. Active and inactive are the calls of the source. Cut-off read from the data, not from the text of the source: active = growth inhibition above about 70%; inactive = the rest.

In the case of `O=Nc1c(-c2c[nH]c3ccccc23)[nH]c2ccccc12`, the growth inhibition in test [1] (setting [7]) was 8%; in test [1] (setting [8]), 60%; in test [1] (at 50.0 µM), 51.1%; in test [2] (setting [7]), 7%; in test [2] (setting [8]), 44%; in test [2] (at 50.0 µM) it was 24.2%. The growth inhibition in test [3] (setting [7]) is 13%; in test [3] (setting [8]), 56%; in test [3] (at 50.0 µM) it was 16%; in test [4] (setting [7]), -8%; in test [4] (setting [8]), 33%; in test [4] (at 50.0 µM) it was 16.9%. The growth inhibition in test [5] (setting [7]) is 13%; in test [5] (setting [8]), 84% (active); in test [5] (at 50.0 µM), 69%; in test [6] (setting [7]), 12%; in test [6] (setting [8]) it was 53%; in test [6] (at 50.0 µM) it was 26.1%.

With `O=[N+]([O-])c1ccc(SC(=S)N2CCCCC2)c([N+](=O)[O-])c1`, the growth inhibition in test [1] (setting [7]) is 21%; in test [1] (setting [8]), 98% (active); in test [1] (at 50.0 µM) it was 98.4% (active); in test [2] (setting [7]), 16%; in test [2] (setting [8]), 98% (active); in test [2] (at 50.0 µM) it was 99% (active). Also, the growth inhibition in test [3] (setting [7]) was 15%; in test [3] (setting [8]), 99% (active); in test [3] (at 50.0 µM) it was 99.2% (active); in test [4] (setting [7]), 0%; in test [4] (setting [8]), 92% (active); in test [4] (at 50.0 µM), 98.4% (active). For the same molecule, the growth inhibition in test [5] (setting [7]) was 10%; in test [5] (setting [8]), 98% (active); in test [5] (at 50.0 µM), 98.8% (active); in test [6] (setting [7]) it was 21%; in test [6] (setting [8]) it was 98% (active); in test [6] (at 50.0 µM), 98.9% (active).

Regarding `C/C(CCn1[nH]c(=O)ccc1=O)=N\NS(=O)(=O)c1ccc(C)cc1`, the growth inhibition in test [1] (setting [7]) is -3%; in test [1] (setting [8]), -3%; in test [1] (at 50.0 µM), -4.05%; in test [2] (setting [7]) it was 4%; in test [2] (setting [8]), 15%; in test [2] (at 50.0 µM) it was 4.6%. In addition, the growth inhibition in test [3] (setting [7]) is 0%; in test [3] (setting [8]) it was -11%; in test [3] (at 50.0 µM), 12.6%; in test [4] (setting [7]), 11%; in test [4] (setting [8]), 29%; in test [4] (at 50.0 µM), -6.7%. Also, the growth inhibition in test [5] (setting [7]) is -1%; in test [5] (setting [8]) it was 6%; in test [5] (at 50.0 µM), -5.15%; in test [6] (setting [7]), -8%; in test [6] (setting [8]), 11%; in test [6] (at 50.0 µM), -10.3%.

With `CCOC(=O)CC1C(=O)N(c2nc(-c3ccc(Br)cc3)cs2)N=C1C` (stereo not given), the growth inhibition in test [1] (setting [7]) is 2%; in test [1] (setting [8]), 2%; in test [1] (at 50.0 µM), 43.5%; in test [2] (setting [7]), 2%; in test [2] (setting [8]), 37%; in test [2] (at 50.0 µM), 23.1%. Moreover, the growth inhibition in test [3] (setting [7]) was 3%; in test [3] (setting [8]) it was 7%; in test [3] (at 50.0 µM), 60.7%; in test [4] (setting [7]) it was -2%; in test [4] (setting [8]), -9%; in test [4] (at 50.0 µM), 32.3%. Besides, the growth inhibition is -23% in test [5] (setting [7]); -8% in test [5] (setting [8]); 4.05% in test [5] (at 50.0 µM); 2% in test [6] (setting [7]); -19% in test [6] (setting [8]); 75.8% (active) in test [6] (at 50.0 µM).

`Clc1cccc(Cl)c1C(Nc1nncs1)Nc1nncs1`: the growth inhibition in test [1] (setting [7]) is 0%; in test [1] (setting [8]), 85% (active); in test [1] (at 50.0 µM), 93.2% (active); in test [2] (setting [7]), -9%; in test [2] (setting [8]), 51%; in test [2] (at 50.0 µM), 79.8% (active). For the same molecule, the growth inhibition in test [3] (setting [7]) was 0%; in test [3] (setting [8]), 55%; in test [3] (at 50.0 µM), 88.2% (active); in test [4] (setting [7]), 8%; in test [4] (setting [8]), 42%; in test [4] (at 50.0 µM), 72.9% (active). Further, the growth inhibition was -11% in test [5] (setting [7]); 56% in test [5] (setting [8]); 53% in test [5] (at 50.0 µM); 0% in test [6] (setting [7]); 94% (active) in test [6] (setting [8]); 97.3% (active) in test [6] (at 50.0 µM).

Regarding `C[N+](C)(C)CC(=O)N/N=C/c1oc(-c2c(O)ccc3ccccc23)c(-c2c(O)ccc3ccccc23)c1[N+](=O)[O-]`, the growth inhibition was 57% in test [1] (setting [7]); 57% in test [1] (setting [8]); 90% (active) in test [1] (at 50.0 µM); 47% in test [2] (setting [7]); 47% in test [2] (setting [8]); 90.6% (active) in test [2] (at 50.0 µM). Moreover, the growth inhibition was 51% in test [3] (setting [7]); 51% in test [3] (setting [8]); 90.2% (active) in test [3] (at 50.0 µM); 13% in test [4] (setting [7]); 13% in test [4] (setting [8]); 80.9% (active) in test [4] (at 50.0 µM). Further, the growth inhibition in test [5] (setting [7]) was 44%; in test [5] (setting [8]), 44%; in test [5] (at 50.0 µM), 84.4% (active); in test [6] (setting [7]), 58%; in test [6] (setting [8]), 58%; in test [6] (at 50.0 µM), 84.2% (active).

As for `CC(C)SC(=S)S(=O)(=O)c1ccc(Cl)cc1`, the growth inhibition in test [1] (setting [7]) is 5%; in test [1] (setting [8]) it was 69%; in test [1] (at 50.0 µM), 99.4% (active); in test [2] (setting [7]), 0%; in test [2] (setting [8]) it was 64%; in test [2] (at 50.0 µM), 99.8% (active). Besides, the growth inhibition in test [3] (setting [7]) was 18%; in test [3] (setting [8]), 74% (active); in test [3] (at 50.0 µM), 99.7% (active); in test [4] (setting [7]), -6%; in test [4] (setting [8]) it was 63%; in test [4] (at 50.0 µM), 78.2% (active). Also, the growth inhibition in test [5] (setting [7]) is 11%; in test [5] (setting [8]), 83% (active); in test [5] (at 50.0 µM), 99.7% (active); in test [6] (setting [7]) it was 8%; in test [6] (setting [8]) it was 76% (active); in test [6] (at 50.0 µM), 99.7% (active).

Regarding `CC(Cc1ccccc1)NNC(C)Cc1ccccc1` (stereo not given), the growth inhibition in test [1] (setting [7]) is 10%; in test [1] (setting [8]), 81% (active); in test [1] (at 50.0 µM) it was 99.5% (active); in test [2] (setting [7]) it was 4%; in test [2] (setting [8]), 64%; in test [2] (at 50.0 µM), 96.2% (active). For the same molecule, the growth inhibition was 11% in test [3] (setting [7]); 90% (active) in test [3] (setting [8]); 75.5% (active) in test [3] (at 50.0 µM); -39% in test [4] (setting [7]); 63% in test [4] (setting [8]); 83.2% (active) in test [4] (at 50.0 µM). Also, the growth inhibition in test [5] (setting [7]) is 16%; in test [5] (setting [8]) it was 91% (active); in test [5] (at 50.0 µM), 94.5% (active); in test [6] (setting [7]), 7%; in test [6] (setting [8]) it was 83% (active); in test [6] (at 50.0 µM) it was 99.5% (active).

As for `Cc1[nH]c2c(C)c3c([nH]c4ccc(Cl)cc43)c(C)c2c(=O)c1C`, the growth inhibition in test [1] (setting [7]) is -8%; in test [1] (setting [8]) it was 12%; in test [1] (at 50.0 µM), 61.1%; in test [2] (setting [7]), -24%; in test [2] (setting [8]), 0%; in test [2] (at 50.0 µM) it was 14.2%. The growth inhibition is -14% in test [3] (setting [7]); 3% in test [3] (setting [8]); 23.9% in test [3] (at 50.0 µM); -17% in test [4] (setting [7]); 6% in test [4] (setting [8]); 13.7% in test [4] (at 50.0 µM). Moreover, the growth inhibition was -10% in test [5] (setting [7]); -3% in test [5] (setting [8]); 8.65% in test [5] (at 50.0 µM); -19% in test [6] (setting [7]); -2% in test [6] (setting [8]); 39.1% in test [6] (at 50.0 µM).

Regarding `O=C(/C=C/c1cccc([N+](=O)[O-])c1)CCl`, the growth inhibition in test [1] (setting [7]) was 1%; in test [1] (setting [8]) it was 98% (active); in test [1] (at 50.0 µM), 99.3% (active); in test [2] (setting [7]) it was -20%; in test [2] (setting [8]), 99% (active); in test [2] (at 50.0 µM), 99.6% (active). Besides, the growth inhibition is 13% in test [3] (setting [7]); 99% (active) in test [3] (setting [8]); 99.2% (active) in test [3] (at 50.0 µM); -22% in test [4] (setting [7]); 98% (active) in test [4] (setting [8]); 98.9% (active) in test [4] (at 50.0 µM). Also, the growth inhibition in test [5] (setting [7]) was 14%; in test [5] (setting [8]), 98% (active); in test [5] (at 50.0 µM), 99.5% (active); in test [6] (setting [7]) it was -32%; in test [6] (setting [8]), 98% (active); in test [6] (at 50.0 µM), 99.3% (active).

Source of the values: PubChem BioAssay (NCI).
